13 compounds from article PMC5540273 (PLoS ONE, 2017) can be followed below.

Structures are written as SMILES.
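Note: KINOMEscan kinase panel screen.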

This assay relates to EPHA5. To be noted: concentration: 1 μM,replicates: in singlicate; n = 1.
In the case of `CS(=O)c1ccc(-c2coc3ccc(-c4n[nH]c(=O)o4)cc23)cc1` (stereo not shown), the “%Inh” value was found to be 0%.

Regarding `Cc1ccc(Nc2ccnc(Nc3ccc4c(c3)CS(=O)(=O)C4)n2)cc1O.Cl` [GW579362], the “%Inh” value was 32%.

With `CS(=O)(=O)Nc1ccc(-c2ccnc3[nH]ccc23)cc1` [GSK993273], the “%Inh” value is 0%.

Take `COc1cc(Nc2nccc(N3CCC(NC(=O)c4cccc(C#N)c4)C3)n2)cc(OC)c1OC` (stereo not shown) [GSK1379751]: the “%Inh” value is recorded as 0%.

As to `O=c1[nH]cc(-c2ccc(O)cc2)c2sc(-c3ccncc3)cc12` [GSK1033723], the “%Inh” value turned out to be 0%.

In the case of `COc1cccc(CNC(=O)NC2CCN(c3ccnc(Nc4cc(OC)c(OC)c(OC)c4)n3)C2)c1` (stereo not shown) [GSK1379765], the “%Inh” value is 0%.

In the case of `O=C1NCCc2[nH]c(-c3ccncc3)cc21`, the “%Inh” value was 31%.

Consider `O=C(Nc1ccc(Oc2ccc3nc(NC(=O)C4CC4)cn3n2)c(F)c1)c1cccn(-c2ccccc2)c1=O`, for which the “%Inh” value was 11%.

For the compound `COC(=O)c1cccc(NC(=O)NC2CCN(c3ccnc(NCc4ccc(F)cc4)n3)CC2)c1` [GSK1379860], the “%Inh” value turned out to be 0%.

With `Nc1nccc(-c2ccc3c(N)n[nH]c3c2)n1` [GSK1034945], the “%Inh” value is recorded as 0%.

On to `CC(C(=O)NC1CCN(c2ccnc(Nc3ccc(F)cc3)n2)C1)c1ccc(Cl)cc1` (stereo not shown) [GSK1379713], for which the “%Inh” value worked out at 0%.

As for `Cc1ccc(C(=O)Nc2ccc(Oc3ccc4nc(NC(=O)C5CC5)cn4c3)c(F)c2)c(=O)n1-c1ccccc1`, the “%Inh” value amounted to 45%.

For `OCCn1cc(-c2cnc3nnn(Cc4ccc5ncccc5c4)c3n2)cn1`, the “%Inh” value worked out at 0%.
